Results taken from PubChem BioAssay (NCI).
Where “and” joins values, the source holds several entries; their conditions need not be identical. Equal entries are not always repeated. The panel holds about 83,000 compounds, 20% with a hit somewhere; the sample as a whole holds those more often.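 Activity criterion: percent growth below 10, measured after cells in 96-well plates were exposed to a single compound concentration for 48 hours.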 Calls of active or inactive are those of the source.

How the values were obtained:
Assay in all cases: NCI-60 one-dose screen, 48 h (100 = growth as untreated, 0 = no growth, -100 = all killed)
Conditions in all cases: 10 µM unless noted
NCI-H226 lung = test system: NCI-H226 lung
NCI-H322M lung = test system: NCI-H322M lung
HOP-62 NSCLC = test system: HOP-62 NSCLC
NCI-H460 lung = test system: NCI-H460 lung
HOP-92 NSCLC = test system: HOP-92 NSCLC
NCI-H522 lung = test system: NCI-H522 lung
A549/ATCC NSCLC = test system: A549/ATCC NSCLC
786-0 renal = test system: 786-0 renal
COLO 205 colon = test system: COLO 205 colon

Row | Structure (SMILES) | growth (NCI-H226 lung) | growth (NCI-H322M lung) | growth (HOP-62 NSCLC) | growth (NCI-H460 lung) | growth (HOP-92 NSCLC) | growth (NCI-H522 lung) | growth (A549/ATCC NSCLC) | growth (786-0 renal) | growth (COLO 205 colon)
1 | COc1cc(C2CC(c3ccc(Cl)cc3)=Nc3c(N)nc(N)nc3N2)ccc1Oc1nc(Nc2ccc(F)cc2)nc(N(C)C)n1 (stereo not given) | 60.9% (inactive) | 93.8% (inactive) | 74.1% (inactive) | 13.5% (inactive) | 12.6% (inactive) | 38.9% (inactive) | 47.2% (inactive) | 38.2% (inactive) | 55.4% (inactive)
2 | CC[C@]12C=CCN3CC[C@]4(C(=C(C(=O)OC)C1)Nc1cc(OC)c([C@@H]5[C@H]6O[C@H]6[C@@]6(CC)CC(C(=O)OC)=C7Nc8cc(OC)ccc8[C@@]78CCN5[C@@H]68)cc14)[C@@H]32 | 72.3% (inactive) | 86.2% (inactive) | 74.1% (inactive) | 29.9% (inactive) | 62.1% (inactive) | 64.8% (inactive) | 70.1% (inactive) | 44.6% (inactive) | 
3 | CCCCCCCCCc1ccc(C(=O)Nc2cc(C)ccc2C(=O)OC)cc1 | 98.9% (inactive) | 112% (inactive) | 107% (inactive) | 115% (inactive) | 61.6% (inactive) | 101% (inactive) | 114% (inactive) | 101% (inactive) | 131% (inactive)
4 | NCCCCn1c(SCCc2c[nH]c3ccccc23)nnc1-c1ccc2ccccc2n1 | 55.2% (inactive) | 18.1% (inactive) | -49.7% (active) | -76.9% (active) | -8.52% (active) | -73.1% (active) | 8.17% (active) | -92.3% (active) | -66.6% (active)
5 | O=C(CCl)Nc1ccc(C(=O)/C=C/c2cc3ccccc3nc2Cl)cc1 | 12.4% (inactive) and 14.5% (inactive) | 22.4% (inactive) and 45.1% (inactive) | -8.06% (active) and 37.4% (inactive) | -53.6% (active) and 19.5% (inactive) | 46.9% (inactive) and 65.3% (inactive) | -62.9% (active) and 76.9% (inactive) | 72.4% (inactive) and 60.8% (inactive) | -41.7% (active) and 23.9% (inactive) | -64.4% (active) and 72.4% (inactive)
6 | Cc1nc(N)ncc1-c1ccc2ncnc(N3CCc4cc(F)c(Cl)cc43)c2c1 | 73.7% (inactive) | 28.7% (inactive) | 72.8% (inactive) | 76.7% (inactive) | 13.6% (inactive) | 68.2% (inactive) | 56.2% (inactive) | 39.1% (inactive) | 81.5% (inactive)
7 | COc1ccc(-c2nc3ccc(-c4nnc(SCc5ccccc5)o4)cc3[nH]2)cc1OC | -26.7% (active) | 46.7% (inactive) | -29.8% (active) | -6.16% (active) | -3.75% (active) | 51.9% (inactive) | 9.7% (active) | -33.5% (active) | 74.2% (inactive)
8 | Oc1cncc(-c2ccc3ncnc(N4CCc5cc(F)c(Cl)cc54)c3c2)c1 | 42.2% (inactive) | 54.4% (inactive) | 49.5% (inactive) | 39.2% (inactive) | 40.9% (inactive) | 68.4% (inactive) | 40.4% (inactive) | 35.4% (inactive) | 77% (inactive)
9 | C#CCN(C)CCCOc1ccc(N(C)C(=O)c2cc(C(C)C)c(O)cc2O)cc1Cl | 13.7% (inactive) | 34.8% (inactive) | 34.6% (inactive) | -13.3% (active) | -23.9% (active) | 12.6% (inactive) | 15.9% (inactive) | 33.5% (inactive) | 7.34% (active)
10 | O=Cc1cncc(-c2ccc3ncnc(N4CCc5cc(F)c(Cl)cc54)c3c2)c1 | 10.8% (inactive) | 0.287% (active) | 51.9% (inactive) | 25.2% (inactive) | -4.62% (active) | 59% (inactive) | 21.6% (inactive) | 18% (inactive) | 99.7% (inactive)
11 | COC(=O)c1c(C(=O)OC)c2c3ccccc3c3ccccc3n2c1C(=O)C(F)(F)F | 80% (inactive) | 101% (inactive) | 107% (inactive) | 105% (inactive) | 97.2% (inactive) | 96.4% (inactive) | 111% (inactive) | 102% (inactive) | 108% (inactive)
12 | Cc1cn(-c2cc(NC(=O)c3ccc(C)c(-n4cc(-c5cnc6cccnn56)nn4)c3)cc(C(F)(F)F)c2)cn1 | 68.8% (inactive) | 106% (inactive) | 80.5% (inactive) | 102% (inactive) | 53.9% (inactive) | 81.4% (inactive) | 94.3% (inactive) | 95.4% (inactive) | 31% (inactive)
13 | CN(C)CCCNC(=S)Nc1ccc(/C=C/c2ccc(Cl)cc2)cc1 | -20.2% (active) | -95% (active) | -50.8% (active) | -35.8% (active) | -53.3% (active) | -51.9% (active) | -36% (active) | -37.4% (active) | -58% (active)
14 | Cc1[nH]nc2ccc3nc(-c4cnn(CCO)c4)c4c(c3c12)CCCC4 | 28.6% (inactive) | 53.8% (inactive) | 65.6% (inactive) | 26.6% (inactive) | 35.9% (inactive) | 18.9% (inactive) | 49.3% (inactive) | 38.7% (inactive) | 47.5% (inactive)
